Measured values: PubChem BioAssay (NCI)
Several values for one entry are separate records, joined by “and”; a condition that tells them apart may be missing. Equal entries are not always repeated. About 83,000 compounds went through this panel and 20% of them were active in at least one assay; those are over-represented in the sample as a whole.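 Treatment: one concentration, 48 hours, 96-well format. Scoring: percent growth, with anything below 10 considered active.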 The source holds several records for some structures; these can differ, active in one and inactive in another. Activity calls are given as the source filed them.

How the values were obtained:
Test in all cases: NCI-60 one-dose screen, 48 h (100 = growth as untreated, 0 = no growth, -100 = all killed)
Conditions in all cases: 10 µM unless noted
MOLT-4 leukemia = system: MOLT-4 leukemia
SR leukemia = system: SR leukemia
RPMI-8226 leukemia = system: RPMI-8226 leukemia
OVCAR-8 ovarian = system: OVCAR-8 ovarian
OVCAR-5 ovarian = system: OVCAR-5 ovarian
OVCAR-4 ovarian = system: OVCAR-4 ovarian
SK-OV-3 ovarian = system: SK-OV-3 ovarian
IGROV1 ovarian = system: IGROV1 ovarian
OVCAR-3 ovarian = system: OVCAR-3 ovarian
HS 578T breast = system: HS 578T breast
NCI/ADR-RES ovarian = system: NCI/ADR-RES ovarian
T-47D breast = system: T-47D breast
BT-549 breast = system: BT-549 breast
MDA-MB-435 melanoma = system: MDA-MB-435 melanoma
MCF7 breast = system: MCF7 breast
HCT-116 colon = system: HCT-116 colon
HCC-2998 colon = system: HCC-2998 colon
KM12 colon = system: KM12 colon
SW-620 colon = system: SW-620 colon

Measured: growth

CCOP(=O)(NC)OCC
inactive: MOLT-4 leukemia 127% | SR leukemia 71.3% | RPMI-8226 leukemia 92.8% | OVCAR-8 ovarian 115% | OVCAR-5 ovarian 91.5% | OVCAR-4 ovarian 105% | SK-OV-3 ovarian 104% | IGROV1 ovarian 105% | OVCAR-3 ovarian 99.5% | HS 578T breast 98.4% | NCI/ADR-RES ovarian 102% | T-47D breast 102% | BT-549 breast 112% | MDA-MB-435 melanoma 132% | MCF7 breast 101% | HCT-116 colon 92.1% | HCC-2998 colon 112% | KM12 colon 106%

O=C(NC1=NCC[Se]1)c1ccccc1O
active: IGROV1 ovarian -8.34%
inactive: MOLT-4 leukemia 30.3% | SR leukemia 19% | RPMI-8226 leukemia 64.8% | OVCAR-8 ovarian 47.4% | OVCAR-5 ovarian 53.3% | OVCAR-4 ovarian 71.1% | SK-OV-3 ovarian 135% | OVCAR-3 ovarian 69.8% | HS 578T breast 35.5% | NCI/ADR-RES ovarian 21.5% | T-47D breast 79.4% | BT-549 breast 82.1% | MDA-MB-435 melanoma 48.3% | MCF7 breast 51.4% | HCT-116 colon 20.3% | HCC-2998 colon 90% | KM12 colon 71.5%

O=C(NCCCN1CC1)Nc1cccc2ccccc12
inactive: MOLT-4 leukemia 103% and 83.7% | SR leukemia 102% and 87.1% | RPMI-8226 leukemia 100% and 88.4% | OVCAR-8 ovarian 80.1% and 79.3% | OVCAR-5 ovarian 105% and 113% | OVCAR-4 ovarian 105% and 114% | SK-OV-3 ovarian 101% and 95.8% | IGROV1 ovarian 87.5% and 86.9% | OVCAR-3 ovarian 109% and 113% | HS 578T breast 96.2% and 106% | NCI/ADR-RES ovarian 101% | T-47D breast 86.4% | BT-549 breast 90.3% and 105% | SW-620 colon 99% and 89.6% | MCF7 breast 82% and 77.9% | HCT-116 colon 98.1% and 94.2% | HCC-2998 colon 97.9% and 93.4% | KM12 colon 103% and 102%

CN1CCC2(CC1)C(C#N)C(=O)NC(=O)C2C#N (centres undefined)
inactive: MOLT-4 leukemia 100% | SR leukemia 86.5% | RPMI-8226 leukemia 109% | OVCAR-8 ovarian 99% | OVCAR-5 ovarian 104% | OVCAR-4 ovarian 97.3% | SK-OV-3 ovarian 110% | IGROV1 ovarian 123% | OVCAR-3 ovarian 117% | HS 578T breast 113% | NCI/ADR-RES ovarian 113% | T-47D breast 107% | BT-549 breast 103% | MDA-MB-435 melanoma 97.6% | MCF7 breast 88.6% | HCT-116 colon 93.3% | HCC-2998 colon 112% | KM12 colon 126%

CC[C@H](C)[C@H]1O[C@]2(C=C[C@@H]1C)C[C@@H]1C[C@@H](C/C=C(\C)[C@@H](O[C@H]3C[C@H](OC)[C@@H](O[C@H]4C[C@H](OC)[C@@H](NC)[C@H](C)O4)[C@H](C)O3)[C@@H](C)/C=C/C=C3\CO[C@@H]4[C@H](O)C(C)=C[C@@H](C(=O)O1)[C@]34O)O2
inactive: OVCAR-8 ovarian 10.7%
active: MOLT-4 leukemia -42.3% | SR leukemia -32.4% | RPMI-8226 leukemia -30.7% | OVCAR-5 ovarian -34.5% | OVCAR-4 ovarian -1.85% | SK-OV-3 ovarian -36.6% | IGROV1 ovarian -31.9% | OVCAR-3 ovarian -68.8% | HS 578T breast -42.9% | NCI/ADR-RES ovarian 0.588% | T-47D breast -27.6% | BT-549 breast 3.48% | SW-620 colon -68.1% | MCF7 breast -85% | HCT-116 colon -79% | KM12 colon -70.6%

O=Cc1cn(Cc2ccccc2)c2ccccc12
inactive: MOLT-4 leukemia 99.8% | SR leukemia 93% | RPMI-8226 leukemia 61.2% | OVCAR-8 ovarian 85.8% | OVCAR-4 ovarian 55.1% | SK-OV-3 ovarian 61.4% | OVCAR-3 ovarian 68.6% | HS 578T breast 150% | NCI/ADR-RES ovarian 82.1% | T-47D breast 41.4% | BT-549 breast 95.1% | MDA-MB-435 melanoma 125% | SW-620 colon 92.4% | MCF7 breast 84.8% | HCT-116 colon 68.4% | KM12 colon 101%
active: OVCAR-5 ovarian -20.3% | IGROV1 ovarian -21.4%

NC(=O)Oc1cc(OC(N)=O)cc(N(CCCl)CCCl)c1
inactive: MOLT-4 leukemia 13.1% | RPMI-8226 leukemia 59.7% | OVCAR-8 ovarian 28.5% | OVCAR-5 ovarian 91.3% | OVCAR-4 ovarian 74.7% | SK-OV-3 ovarian 76% | IGROV1 ovarian 91.2% | OVCAR-3 ovarian 82.8% | HS 578T breast 107% | NCI/ADR-RES ovarian 54.9% | T-47D breast 53.6% | BT-549 breast 68.2% | MDA-MB-435 melanoma 65.2% | SW-620 colon 60.8% | MCF7 breast 31.8% | HCT-116 colon 61.9% | HCC-2998 colon 103% | KM12 colon 82.3%
active: SR leukemia -17.1%

CCCCCCCCCCCCCCCC[n+]1ccccc1
active: MOLT-4 leukemia -61.5% and -64.2% | SR leukemia -32.3% and -40.4% | RPMI-8226 leukemia -67.1% and -42.5% | OVCAR-8 ovarian -72.2% and -41.8% | OVCAR-5 ovarian -45.6% and -15% | OVCAR-4 ovarian -5.49% and -2.49% | SK-OV-3 ovarian -43% and -22.4% | IGROV1 ovarian -73% and -60.1% | OVCAR-3 ovarian -70.9% and -51% | HS 578T breast -26.3% and -12.5% | T-47D breast 3.84% and -0.991% | BT-549 breast -50.8% and -73.3% | MDA-MB-435 melanoma -82.2% and -80.6% | MCF7 breast -21.9% and -2.32% | HCT-116 colon -65% and -95.5% | HCC-2998 colon -80.8% and -60.6% | KM12 colon -96.2% and -81.6%
inactive: NCI/ADR-RES ovarian 41.7% and 69.3%

ClCc1ccc(Cl)c(Cl)c1
inactive: MOLT-4 leukemia 105% | SR leukemia 101% | RPMI-8226 leukemia 109% | OVCAR-8 ovarian 104% | OVCAR-5 ovarian 98.7% | OVCAR-4 ovarian 106% | SK-OV-3 ovarian 106% | IGROV1 ovarian 94.7% | OVCAR-3 ovarian 114% | HS 578T breast 103% | NCI/ADR-RES ovarian 106% | T-47D breast 106% | BT-549 breast 104% | MDA-MB-435 melanoma 106% | SW-620 colon 97% | MCF7 breast 97.2% | HCT-116 colon 96.1% | HCC-2998 colon 103% | KM12 colon 104%

COc1ccc(N(CC(=O)NCCC[Te]c2ccccc2)C(=O)c2ccccc2)cc1
active: SK-OV-3 ovarian 1.16% | BT-549 breast -36.2% | HCT-116 colon 9.88%
inactive: MOLT-4 leukemia 17.9% | SR leukemia 10.3% | RPMI-8226 leukemia 22.5% | OVCAR-8 ovarian 14.2% | OVCAR-5 ovarian 33.4% | OVCAR-4 ovarian 99% | IGROV1 ovarian 15.4% | OVCAR-3 ovarian 95.9% | HS 578T breast 32.4% | NCI/ADR-RES ovarian 11.5% | T-47D breast 135% | SW-620 colon 82% | MCF7 breast 13.2% | HCC-2998 colon 57.6% | KM12 colon 26.3%

CCOC(=O)c1cncn1C(C)c1ccccc1 (centres undefined)
inactive: MOLT-4 leukemia 94.5% | SR leukemia 90.2% | RPMI-8226 leukemia 105% | OVCAR-8 ovarian 102% | OVCAR-5 ovarian 105% | OVCAR-4 ovarian 109% | SK-OV-3 ovarian 103% | IGROV1 ovarian 107% | OVCAR-3 ovarian 109% | HS 578T breast 97.2% | NCI/ADR-RES ovarian 109% | T-47D breast 105% | BT-549 breast 100% | SW-620 colon 115% | MCF7 breast 114% | HCT-116 colon 106% | HCC-2998 colon 118% | KM12 colon 104%

O=C(O)c1ccc(=O)[nH]c1
-49% (active) and 101% (inactive): HCC-2998 colon
inactive: MOLT-4 leukemia 119% and 99.2% | SR leukemia 87.7% and 105% | RPMI-8226 leukemia 103% and 96.5% | OVCAR-8 ovarian 101% and 103% | OVCAR-5 ovarian 90.3% and 106% | OVCAR-4 ovarian 111% and 106% | SK-OV-3 ovarian 98.9% and 93% | IGROV1 ovarian 109% | OVCAR-3 ovarian 113% and 108% | HS 578T breast 98.5% and 102% | NCI/ADR-RES ovarian 88.9% and 102% | T-47D breast 88.8% and 89.6% | BT-549 breast 89.7% | SW-620 colon 105% and 107% | MCF7 breast 126% and 93.4% | HCT-116 colon 103% and 93.7% | KM12 colon 103% and 105%

CCCCCCCCCCCCCCCCCCn1cc[n+](C)c1
4.33% (active) and 19% (inactive): SR leukemia
inactive: RPMI-8226 leukemia 93.8% and 75.6% | T-47D breast 35.9% and 17%
16.8% (inactive) and 9.25% (active): MOLT-4 leukemia
20.9% (inactive) and -7.98% (active): NCI/ADR-RES ovarian
active: OVCAR-8 ovarian -20.2% and -37.4% | OVCAR-5 ovarian -61.5% and -59.7% | OVCAR-4 ovarian -19.3% and -13.3% | SK-OV-3 ovarian 4.83% and -9.16% | IGROV1 ovarian -43.9% and -43.1% | OVCAR-3 ovarian -48.7% and -56.3% | HS 578T breast -26.1% and -37% | BT-549 breast -55.6% and -55% | SW-620 colon -45.2% and -38.1% | MCF7 breast -33.8% and 6.12% | HCT-116 colon -18.2% and -51.5% | HCC-2998 colon -80.7% and -80.9% | KM12 colon -47.8% and -61.9%

Cc1cc(N(CCCl)CCCl)ccc1/C=N\NC(=O)c1cccnc1
inactive: MOLT-4 leukemia 49.6% and 60.5% | SR leukemia 23.4% and 54.5% | RPMI-8226 leukemia 85.7% and 86.1% | OVCAR-8 ovarian 88.4% and 80.2% | OVCAR-5 ovarian 33.9% and 74% | OVCAR-4 ovarian 93.2% and 80.5% | SK-OV-3 ovarian 74.2% and 102% | IGROV1 ovarian 79.9% and 82.6% | OVCAR-3 ovarian 104% and 101% | HS 578T breast 98.3% and 103% | NCI/ADR-RES ovarian 81.6% and 82.4% | T-47D breast 57.5% and 60.7% | BT-549 breast 86% and 78.8% | MDA-MB-435 melanoma 91.3% and 88.1% | SW-620 colon 91.4% | MCF7 breast 50.4% and 59.7% | HCT-116 colon 84% and 79.2% | HCC-2998 colon 97.1% and 102% | KM12 colon 104% and 95.1%
